# According to PubChem BioAssay (NCATS):
# Inconclusive results are not listed. Where a call stands in place of a potency, no number is given. Unmarked numbers belong to inactive results. The source made the active and inactive calls. The call rests on the fitted dose curve; in most records, active means well fitted curve in the direction sought with a large enough effect; inconclusive means small, poorly fitted or top-dose-only effect, or another doubt; inactive means no such curve, though single readings can be large; an effect the other way counts as inactive or inconclusive.
# Assays:
# [1] = target: Cytochrome P450 3A7 (Homo sapiens) (UniProt P24462); assay: Cytochrome P450 family 3 subfamily A member 7 (CYP3A7) small molecule antagonists: luciferase biochemical qHTS assay (AID 1963596); further: nearly all actives have a fitted effect of over 40% in size
# Cytochrome P450 3A7 (Homo sapiens), sequence (P24462 whole entry, looked up): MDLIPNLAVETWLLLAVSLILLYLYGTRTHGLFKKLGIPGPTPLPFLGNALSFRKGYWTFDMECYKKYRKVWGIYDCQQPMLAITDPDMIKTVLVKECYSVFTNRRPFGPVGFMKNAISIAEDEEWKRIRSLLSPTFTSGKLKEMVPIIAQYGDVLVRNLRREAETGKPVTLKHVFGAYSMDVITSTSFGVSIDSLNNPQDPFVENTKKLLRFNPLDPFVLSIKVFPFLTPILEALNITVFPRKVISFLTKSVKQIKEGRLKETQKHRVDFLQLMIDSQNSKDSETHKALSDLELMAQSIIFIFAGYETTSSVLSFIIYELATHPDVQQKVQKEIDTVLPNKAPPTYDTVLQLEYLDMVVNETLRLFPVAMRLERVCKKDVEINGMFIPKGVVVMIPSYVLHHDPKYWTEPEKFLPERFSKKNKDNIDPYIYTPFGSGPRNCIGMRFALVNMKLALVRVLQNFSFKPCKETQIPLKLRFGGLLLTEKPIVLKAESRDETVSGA
# Summary of the method: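 Compounds were screened in qHTS format for interference with CYP3A7 turnover of a proluciferin substrate. Reactions ran 1 h at room temperature after NADPH regeneration solution was added, then luciferin product was detected by luminescence.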
# [2] = Cellular viability qHTS for adrenocortical cancer (ACC) cell line SW-13 (AID 1963989); conditions: SW-13 ACC cells viability, CellTiter-Glo, 48 h; activity (max response): active compounds read low;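 further: cells grown in serum-free medium with ITS supplement; nearly all actives have a fitted effect of over 65% in size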
# Summary of the method: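 IC50 and maximal-response values come from four-parameter logistic fits of titration data. SW-13 cells in serum-free medium received compounds (up to 46 uM final) for 48 h before CellTiter-Glo luminescence.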
# [3] = Cellular viability qHTS for adrenocortical cancer (ACC) cell line NCI-H295R (AID 1963990); further: nearly all actives have a fitted effect of over 60% in size
# Summary of the method: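 Adrenocortical carcinoma cells, suspended at 300 000 cells/mL in serum-free DMEM plus ITS, rested overnight before pin transfer of compound. After two days' incubation, ATP-dependent luminescence was recorded and curve-fitted.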
# [4] = Viability qHTS for spleen associated tyrosine kinase inhibitor (SYKi) naive MV4-11 cells (AID 1963823); further: nearly all actives have a fitted effect of over 40% in size; further: potency means the concentration at half of the fitted maximal effect
# Summary of the method: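 SYK inhibitor-naive MV4-11 cells, 500 per well, exposed to compounds for 72 hr at 37 C, 5% CO2. Viability read as CellTiter-Glo luminescence after 10 min at room temperature.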
smiles,measurement,setting,value
OCC(O)CS (centres undefined),Potency,[1],inactive
same,activity (max response),[2],8.13%
same,Potency,[3],inactive
COc1c(N2C[C@@H]3CCCN[C@@H]3C2)c(F)cc2c(=O)c(C(=O)O)cn(C3CC3)c12,activity (max response),[2],-4.75%
COc1cc2c(cc1-c1c(C)noc1C)ncc1[nH]c(=O)n(C(C)c3ccccn3)c12 (centres undefined),Potency,[4],0.326 µM (active)
COc1c2c(c(C)c3c1C(=O)OC3)O[C@@]1(C)CCC3(C(C)(C)O)OC(=O)CC[C@]3(C)[C@H]1C2 (some centres undefined),Potency,[4],inactive
CC(C)=C1C[C@@]2(C)C(=CC1=O)CC[C@@H](O)[C@@H]2C,Potency,[4],inactive
CCOC(=O)c1ccc(OCCC2CCN(c3ccc(C)nn3)CC2)cc1,Potency,[4],inactive
c1ccc(-c2[nH]ncc2-c2ccnc3ccccc23)nc1,Potency,[4],inactive
O=C(NCC(=O)N1CCCC1)Nc1ccc2ccccc2c1,Potency,[4],5.8 µM (active)
C(#Cc1cccc(CN2CCOCC2)c1)CCN1CCCCC1,Potency,[4],inactive
COc1cc(O)c2c(c1)C1=C[C@H](O)[C@@H](O)C[C@]1(C)OC2=O,Potency,[4],inactive
C/C=C/C=C/C(O)=C1/C(=O)[C@]2(C)C(=O)[C@@](C)(O)[C@H]1[C@H]([C@@]1(C)OC(=O)C(C)=C1O)[C@H]2C(=O)CC/C=C/C,Potency,[4],inactive
CCCC(=O)O[C@@H]1[C@@H]2[C@@H](OC(C)=O)[C@]3(C)C(=O)[C@H]4[C@@H](OC(C)=O)C(C)(C)C[C@H]4[C@]3(C)C(=O)[C@@]2(OC(C)=O)C[C@@H]1C,Potency,[4],inactive
C=C1/C(=C/C=C2\CCC[C@@]3(C)C2CCC3[C@H](C)/C=C/[C@@H](O)C2CC2)C[C@@H](O)C[C@@H]1O (some centres undefined),Potency,[4],inactive
COC1=CC(=O)CC(C)C12Oc1cc(OC)cc(O)c1C2=O (centres undefined),Potency,[4],inactive
C/C=C/C=C/C=C/C(=O)O[C@@H]1C=C(CO)[C@](O)(CO)[C@@]2(C)CCCC(C)(C)[C@H]12,Potency,[4],16.1 µM (active)
C=CC(C)(O)CC/C=C(\C)C(=O)OC1CC2(C(=O)O)CCC3(C)C(=CCC4C5(C)CCC(OC6OC(COC7OCC(O)C(O)C7O)C(O)C(OC7OCC(O)C(O)C7O)C6OC6OC(CO)C(O)C(O)C6OC6OCC(O)C(O)C6O)C(C)(C)C5CCC43C)C2CC1(C)C (centres undefined),viability (% of control),[4],73.5% [at 9.25 µM]
CC(=O)O[C@H]1C[C@@]2(C)[C@@H](C[C@@H](O)[C@H]3[C@@]4(C)CC[C@@H](O)[C@@H](C)[C@@H]4CC[C@@]32C)/C1=C(\CCC=C(C)C)C(=O)O,Potency,[4],inactive
CC(=O)OC[C@]12[C@H](OC(C)=O)[C@H](OC(=O)c3ccccc3)[C@@H]3[C@@H](OC(C)=O)[C@]1(OC3(C)C)[C@H](C)C[C@H](OC(=O)c1ccccc1)[C@@H]2OC(=O)c1ccccc1,Potency,[4],inactive
C=CC(=O)Nc1cc(Nc2ncc(Cl)c(-c3c[nH]c4ccccc34)n2)c(OC)cc1N(C)CCN(C)C,Potency,[4],0.058 µM (active)
C[C@@H]1O[C@@H](O[C@H]2[C@H](O)[C@@H](O)[C@H](OC[C@H]3O[C@@H](OC(=O)[C@]45CCC(C)(C)C[C@H]4C4=CCC6[C@@]7(C)C[C@H](O)[C@H](O[C@@H]8O[C@H](CO)[C@@H](O)[C@H](O)[C@H]8O)[C@@](C)(C(=O)O)C7CC[C@@]6(C)[C@]4(C)CC5)[C@H](O[C@@H]4O[C@H](CO)[C@@H](O)[C@H](O)[C@H]4O)[C@@H](O)[C@@H]3O)O[C@@H]2CO)[C@H](O)[C@H](O)[C@H]1O (some centres undefined),viability (% of control),[4],103% [at 9.25 µM]
C=C(C)C(=O)O[C@H]1C[C@@](C)(OC(C)=O)[C@@]2(O)CC[C@@](C)(O)[C@H](OC(C)=O)[C@@]23OC(=O)C(COC)=C13,Potency,[4],8.93 µM (active)
CCC(C)C(C(=O)O)N1Cc2c(OCC=C(C)C)c(C)c(OC)c(C(=O)O)c2C1=O (centres undefined),Potency,[4],inactive
Cc1cc(-c2nc(-c3ccc(OC(F)(F)F)cc3)no2)nn1Cc1ccnc(N2CCN(C3CC3)CC2)c1,Potency,[4],inactive
COc1ccc(CCC(=O)c2c(O)cc(O)cc2O[C@@H]2O[C@H](CO)[C@@H](O)[C@H](O)[C@H]2O)cc1,Potency,[4],7.96 µM (active)
CC(=O)O[C@@H]1[C@@H](O)[C@H](O[C@H]2CC[C@]34C[C@]35CC[C@]3(C)[C@@H]([C@@]6(C)CC[C@@H](C(C)(C)O)O6)[C@@H](O)C[C@@]3(C)[C@@H]5C[C@H](O[C@@H]3O[C@H](CO)[C@@H](O)[C@H](O)[C@H]3O)[C@H]4C2(C)C)OC[C@H]1O,Potency,[4],inactive
S=c1ssc2c1CCC2,Potency,[4],inactive
CC(CC(C)O[C@@H]1O[C@H](CO)[C@@H](O)[C@H](O)[C@H]1O)OC(=O)/C=C/c1ccc(O)cc1 (some centres undefined),Potency,[4],inactive
